“And” between values parts separate entries of the source, which are not always exact repeats. Equal entries are not always repeated. Structures can show the parent of a compound that is named as a salt.

Test in all cases: cell viability relative to vehicle control; higher = less cytotoxic
Holding throughout (conditions): 10 µM

For one assay, the system named is K562. Put shortly: (§1)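 Each screen used CRISPR-edited mutant and wild-type clones from four leukaemia lines. Compounds were acoustically dispensed at a single 10 µM dose, and CellTiter-Glo luminescence was read after 48 h with the supernatant first removed. Viability was analysed in Genedata Screener and given as percent of the on-plate vehicle control.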
The next assay deals with MARIMO. In short, it runs like this: as §1
In the next assay the test system is MOLM14. Put shortly:
as §1

The next assay has as its system OCI-AML2. Put shortly: as §1

Consider `COc1ccc(C(=O)CC(=O)c2ccc(C(C)(C)C)cc2)cc1` [Avobenzone (Parsol 1789)], for which the cell viability in the assay with K562 (SRSF2 genotype: SRSF2 P95H/wt) was 87.3% and 92.5%; in the assay with K562 (SRSF2 genotype: SRSF2 wt/wt), 91.8%; in the assay with MARIMO (SRSF2 genotype: SRSF2 P95H/wt), 77.2%; with MARIMO (SRSF2 genotype: SRSF2 wt/wt), 92.6%; in the assay with MOLM14 (SRSF2 genotype: SRSF2 P95H/wt), 87.6%; in the assay on MOLM14 (SRSF2 genotype: SRSF2 wt/wt) it was 98.9%. Moreover, the cell viability was found to be 61.2% in the assay on OCI-AML2 (SRSF2 genotype: P95H/wt) and 76.8% with OCI-AML2 (SRSF2 genotype: wt/wt).
For the molecule `CC1(C)CC(=O)c2c(C(F)(F)F)nn(-c3ccc(C(N)=O)c(N[C@H]4CC[C@H](OC(=O)CN)CC4)c3)c2C1`, the cell viability in the assay with K562 (SRSF2 genotype: SRSF2 P95H/wt) was 21.8% and 27.1%; in the assay on K562 (SRSF2 genotype: SRSF2 wt/wt), 25.3%; in the assay with MARIMO (SRSF2 genotype: SRSF2 P95H/wt) it was 29.4%; in the assay with MARIMO (SRSF2 genotype: SRSF2 wt/wt), 24.4%; in the assay on MOLM14 (SRSF2 genotype: SRSF2 P95H/wt), 2.89%; with MOLM14 (SRSF2 genotype: SRSF2 wt/wt), 4.44%. Moreover, the figures for the cell viability in the assay on OCI-AML2 (SRSF2 genotype: P95H/wt) and in the assay with OCI-AML2 (SRSF2 genotype: wt/wt) were 14.6% and 22.1%, respectively.
Take `Cc1cc(Nc2cc(N3CCN(C)CC3)nc(/C=C/c3ccccc3)n2)n[nH]1`: the cell viability in the assay on K562 (SRSF2 genotype: SRSF2 P95H/wt) is 19.4% and 23.7%; in the assay with K562 (SRSF2 genotype: SRSF2 wt/wt), 18.3%; in the assay on MARIMO (SRSF2 genotype: SRSF2 P95H/wt), 36%; with MARIMO (SRSF2 genotype: SRSF2 wt/wt) it was 26.5%; in the assay with MOLM14 (SRSF2 genotype: SRSF2 P95H/wt) it was 2.58%; in the assay with MOLM14 (SRSF2 genotype: SRSF2 wt/wt), 5.88%. Moreover, the cell viability in the assay with OCI-AML2 (SRSF2 genotype: P95H/wt) is 6.21%; with OCI-AML2 (SRSF2 genotype: wt/wt), 14.9%.
On to `N[C@@H]1CCCCN(c2c(F)cc3c(=O)c(C(=O)O)cn(C4CC4)c3c2Cl)C1` [Besifloxacin HCl (Besivance)], for which the cell viability with K562 (SRSF2 genotype: SRSF2 P95H/wt) was 97.5% and 91.4%; with K562 (SRSF2 genotype: SRSF2 wt/wt), 99.9%; in the assay with MARIMO (SRSF2 genotype: SRSF2 P95H/wt), 99.3%; with MARIMO (SRSF2 genotype: SRSF2 wt/wt), 96.6%; with MOLM14 (SRSF2 genotype: SRSF2 P95H/wt), 97.6%; in the assay on MOLM14 (SRSF2 genotype: SRSF2 wt/wt), 98.3%. Further, the cell viability in the assay with OCI-AML2 (SRSF2 genotype: P95H/wt) was determined as 121%; with OCI-AML2 (SRSF2 genotype: wt/wt) it was 95.6%.
For the molecule `C=C1CC[C@H]2C(=C)CC[C@H]3C(=C)C(=O)O[C@@H]3[C@@H]12` [Dehydrocostus Lactone], the cell viability was 25.2% and 23.9% with K562 (SRSF2 genotype: SRSF2 P95H/wt); 30.8% with K562 (SRSF2 genotype: SRSF2 wt/wt); 13.7% in the assay on MARIMO (SRSF2 genotype: SRSF2 P95H/wt); 16.1% with MARIMO (SRSF2 genotype: SRSF2 wt/wt); 8.31% in the assay on MOLM14 (SRSF2 genotype: SRSF2 P95H/wt); 11.1% in the assay on MOLM14 (SRSF2 genotype: SRSF2 wt/wt). Further, the cell viability in the assay on OCI-AML2 (SRSF2 genotype: P95H/wt) came to 3.84%; in the assay on OCI-AML2 (SRSF2 genotype: wt/wt), 6.64%.
With `CN[C@@H](C)C(=O)N[C@H](C(=O)N1CCC[C@H]1C(=O)N[C@H](C(=O)NCCCCCCNC(=O)[C@@H](NC(=O)[C@@H]1CCCN1C(=O)[C@@H](NC(=O)[C@H](C)NC)C1CCCCC1)C(c1ccccc1)c1ccccc1)C(c1ccccc1)c1ccccc1)C1CCCCC1`, the cell viability in the assay with K562 (SRSF2 genotype: SRSF2 P95H/wt) is 0.93% and 3.98%; in the assay on K562 (SRSF2 genotype: SRSF2 wt/wt), 3.06%; in the assay with MARIMO (SRSF2 genotype: SRSF2 P95H/wt) it was 29.5%; in the assay with MARIMO (SRSF2 genotype: SRSF2 wt/wt), 8.11%; with MOLM14 (SRSF2 genotype: SRSF2 P95H/wt) it was 0.7%; in the assay on MOLM14 (SRSF2 genotype: SRSF2 wt/wt), 0.53%. Further, the cell viability in the assay on OCI-AML2 (SRSF2 genotype: P95H/wt) came out at 4.1%; in the assay on OCI-AML2 (SRSF2 genotype: wt/wt) it was 9.14%.
For `C[C@H]1[C@H](C)CC[C@]2(C(=O)O[C@@H]3O[C@H](CO[C@@H]4O[C@H](CO)[C@@H](O[C@@H]5O[C@H](C)[C@H](O)[C@@H](O)[C@H]5O)[C@H](O)[C@H]4O)[C@@H](O)[C@H](O)[C@H]3O)CC[C@]3(C)C(=CC[C@@H]4[C@@]5(C)C[C@@H](O)[C@H](O)[C@@](C)(CO)[C@@H]5CC[C@]43C)[C@H]12` [Asiaticoside], the cell viability in the assay on K562 (SRSF2 genotype: SRSF2 P95H/wt) was 102% and 105%; in the assay on K562 (SRSF2 genotype: SRSF2 wt/wt) it was 101%; in the assay on MARIMO (SRSF2 genotype: SRSF2 P95H/wt), 103%; with MARIMO (SRSF2 genotype: SRSF2 wt/wt), 99.2%; in the assay on MOLM14 (SRSF2 genotype: SRSF2 P95H/wt), 103%; in the assay with MOLM14 (SRSF2 genotype: SRSF2 wt/wt), 103%. Besides, the cell viability in the assay with OCI-AML2 (SRSF2 genotype: P95H/wt) stood at 98.7%; in the assay with OCI-AML2 (SRSF2 genotype: wt/wt), 106%.
Take `CCCCCCCCCCCCN1CCCCCC1=O` [Laurocapram]: the cell viability is 82.4% and 87.5% in the assay with K562 (SRSF2 genotype: SRSF2 P95H/wt); 93.1% with K562 (SRSF2 genotype: SRSF2 wt/wt); 80.5% in the assay on MARIMO (SRSF2 genotype: SRSF2 P95H/wt); 86.3% in the assay on MARIMO (SRSF2 genotype: SRSF2 wt/wt); 80.8% in the assay on MOLM14 (SRSF2 genotype: SRSF2 P95H/wt); 90.8% in the assay with MOLM14 (SRSF2 genotype: SRSF2 wt/wt). Also, the cell viability is 70.4% with OCI-AML2 (SRSF2 genotype: P95H/wt) and 73.7% in the assay on OCI-AML2 (SRSF2 genotype: wt/wt).
For `Cc1cccc(Oc2cnc(=O)[nH]c2)c1`, the cell viability in the assay with K562 (SRSF2 genotype: SRSF2 P95H/wt) was 97.7% and 96%; in the assay with K562 (SRSF2 genotype: SRSF2 wt/wt), 99.4%; in the assay with MARIMO (SRSF2 genotype: SRSF2 P95H/wt), 94.2%; in the assay on MARIMO (SRSF2 genotype: SRSF2 wt/wt), 97%; in the assay with MOLM14 (SRSF2 genotype: SRSF2 P95H/wt), 100%; in the assay with MOLM14 (SRSF2 genotype: SRSF2 wt/wt), 97.4%. For the same molecule, the values for the cell viability in the assay with OCI-AML2 (SRSF2 genotype: P95H/wt) and in the assay on OCI-AML2 (SRSF2 genotype: wt/wt) were 103% and 101%, respectively.
Take `COc1ccc(CC(=O)Nc2nc3c(s2)CCc2ccccc2-3)cc1OC`: the cell viability with K562 (SRSF2 genotype: SRSF2 P95H/wt) is 70.4% and 68.1%; in the assay with K562 (SRSF2 genotype: SRSF2 wt/wt) it was 68.3%; in the assay with MARIMO (SRSF2 genotype: SRSF2 P95H/wt), 45.1%; in the assay with MARIMO (SRSF2 genotype: SRSF2 wt/wt), 26.8%; in the assay with MOLM14 (SRSF2 genotype: SRSF2 P95H/wt), 65.1%; in the assay with MOLM14 (SRSF2 genotype: SRSF2 wt/wt), 76.5%. Moreover, the results for the cell viability in the assay with OCI-AML2 (SRSF2 genotype: P95H/wt) and in the assay on OCI-AML2 (SRSF2 genotype: wt/wt) were 27.9% and 34.9%, respectively.

Source of the values: the supplement of paper PMC10981050.
